PubChem BioAssay (NCATS)
Records with an inconclusive call do not appear. Entries that show only a call come without a potency. Values without a mark were called inactive. Activity calls are given as the source filed them. Calls follow the shape of the dose curve; as a rule, active = well fitted curve in the direction sought with a large enough effect; inconclusive = small, poorly fitted or top-dose-only effect, or another doubt; inactive = no such curve, though single readings can be large; an effect the other way counts as inactive or inconclusive.

Columns and labels:
[1] = tested on: OV90; assay: Primary qHTS to identify gynecologic anti-cancer compounds using libraries of approved drugs and bioactive compounds (AID 1345084); details: Gynecologic cancer cell panel viability, ATPlite luminescence, 48 h; series mostly up to 57.5 µM; also: nearly all actives have a fitted effect of over 55% in size
Method in brief: (§1)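 Measured: luminescence after ATPlite addition (15 min, RT). Exposure: 48 h, 37 C, 5% CO2.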

[2] = tested on: PA-1; assay: as above; details: Gynecologic cancer cell panel viability, ATPlite luminescence, 48 h; series mostly up to 57.5 µM
Method in brief: as §1

[3] = tested on: Tov-21-G; assay: as above; details: Gynecologic cancer cell panel viability, ATPlite luminescence, 48 h; series mostly up to 57.5 µM
Method in brief: as §1

[4] = tested on: Tov112D; assay: as above; details: Gynecologic cancer cell panel viability, ATPlite luminescence, 48 h; series mostly up to 57.5 µM
Method in brief: as §1

[5] = qHTS assay to identify inhibitors of the type 1 interferon - major histocompatibility complex class I in skeletal muscle: Counter screen cell viability and HiBit confirmation (AID 1347412); details: iHSKM muscle cells + IFN-b, HiBiT or CellTiter-Glo, 24 h; also: nearly all actives have a fitted effect of over 60% in size
Method in brief: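 CRISPR HLA-B*08:01-HiBit immortalized human myoblasts (C25cl48) stimulated with 4 ng/ml IFN-beta and compounds (12-point 1:3, top 46 uM final) for 24 h at 37 C. Duplicate plates read by HiBit lytic luminescence or CellTiter Glo ATP.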
Potency is read from the fitted curve at half-maximal effect.

SMILES	Potency [1]	Potency [2]	Potency [3]	Potency [4]	Potency ([5]; HiBiT)	activity change, negative = inhibition ([5]; Viability, at 45.9 µM (top of the series)) [%]
N[C@@]1(C(=O)O)CC[C@H]2[C@H](C(=O)O)[C@H]21	inactive	inactive	inactive	inactive	–	–
CC1=CCC(C(C)(C)O[C@@H]2O[C@H](CO[C@@H]3O[C@@H](C)[C@H](O)[C@@H](O)[C@H]3O)[C@@H](O)[C@H](O)[C@H]2O)CC1 (some centres not stated)	inactive	inactive	inactive	inactive	–	–
CN1c2ccccc2C(=O)N2CCC3c4ccccc4NC3C21 (configuration not stated)	inactive	4470 nM (active)	6310 nM (active)	1780 nM (active)	–	–
CC(=O)O[C@H]1C[C@@](O)(C(C)C)C2[C@@H](OC(=O)c3ccc(O)cc3)C[C@@]3(C)O[C@H]3C[C@]21C (some centres not stated)	inactive	inactive	inactive	inactive	–	–
C=C[C@@](C)(O)CC/C=C(\C)C(=O)O[C@@H]1[C@@H]2O[C@]2(C)[C@H]2[C@H](O[C@@H]3O[C@H](CO)[C@@H](O)[C@H](O)[C@H]3O)OC=C[C@@]12O	inactive	inactive	inactive	inactive	–	–
CC(C)=CCC/C(C)=C/CO[C@@H]1O[C@H](CO)[C@@H](O)[C@H](O)[C@H]1O	inactive	inactive	inactive	inactive	–	–
C[C@H](C/C=C/C(C)(C)O)[C@H]1CC[C@@]2(C)[C@@H]3[C@@H](O[C@@H]4O[C@H](CO)[C@@H](O)[C@H](O)[C@H]4O)C=C4C(CC[C@H](O)C4(C)C)[C@]3(C=O)CC[C@]12C (some centres not stated)	inactive	inactive	inactive	inactive	–	–
OCC(CO[C@@H]1O[C@H](CO)[C@@H](O)[C@H](O)[C@H]1O)c1ccc2c(c1)OCO2 (some centres not stated)	inactive	inactive	inactive	inactive	–	–
NC(=O)[C@H](O[C@@H]1O[C@H](CO)[C@@H](O)[C@H](O)[C@H]1O)c1ccccc1	inactive	inactive	inactive	inactive	–	–
CC(C)(O)c1ccc2c(c1)C(O)C[C@H]1[C@](C)(C(=O)O)CCC[C@]21C (some centres not stated)	inactive	inactive	inactive	inactive	–	–
Clc1cc2c(NC3CCCC3)nnc(-c3ccncc3)c2cc1Cl	inactive	inactive	inactive	inactive	–	–
CC(C)[C@@H]1C(=O)N(S(C)(=O)=O)[C@@H]2CCN(C(=O)/C=C/CN3CCCCC3)[C@H]21	inactive	inactive	inactive	inactive	–	–
CC(C)=CCC(O)/C(C)=C/CO[C@@H]1O[C@H](CO)[C@@H](O)[C@H](O)[C@H]1O (some centres not stated)	inactive	inactive	inactive	inactive	–	–
OCCc1ccc(O[C@@H]2O[C@H](CO)[C@@H](O)[C@H](O)[C@H]2O)cc1	inactive	inactive	inactive	inactive	–	–
CC(=O)OC1C[C@@]2(C)[C@@H](CC[C@@H](C)[C@]23Cc2c(O)cc4c(c2O3)CNC4=O)C(C)(C)[C@@H]1O (some centres not stated)	inactive	inactive	inactive	inactive	–	–
CN(C)c1ccc2c(c1)OC(N)=C(C#N)C2c1cccc(C(F)(F)F)c1 (configuration not stated)	1410 nM (active)	178 nM (active)	251 nM (active)	316 nM (active)	–	–
Cc1cc(O)cc(O[C@@H]2O[C@H](CO)[C@@H](O)[C@H](O)[C@H]2O)c1	inactive	inactive	inactive	inactive	–	–
COc1ccc([C@@H]2OC[C@H]3[C@@H]2CO[C@@H]3c2ccc(OC3OC(CO)C(O)C(O)C3O)c(OC)c2)cc1OC (some centres not stated)	inactive	inactive	inactive	inactive	–	–
COC1=CC(=O)CC(C)C12Oc1cc(OC)cc(O)c1C2=O (configuration not stated)	inactive	inactive	inactive	inactive	–	–
COCCN1CCN(Cc2ccc(-c3n[nH]c4c3C(=O)c3c(NC(=O)NN5CCOCC5)cccc3-4)cc2)CC1	inactive	251 nM (active)	282 nM (active)	316 nM (active)	70.1 nM (active)	44.8
CC(C)c1cc(C(=O)N2CC[C@@H](NC(=O)C3CC3)C2)n[nH]1	inactive	inactive	inactive	inactive	–	–
Cc1cc(C(=O)N2CCCCc3ccccc32)ccc1CNC(=O)N1CCC[C@H]1C(=O)N(C)C	inactive	inactive	inactive	inactive	–	–
CCC(CC)C(=O)Nc1sc2c(c1C#N)CCC(C(C)(C)CC)C2 (configuration not stated)	inactive	inactive	inactive	inactive	–	–
CCNC(=O)C1OC(n2cnc3c(N)nc(NCCc4ccc(CCC(=O)O)cc4)nc32)C(O)C1O (configuration not stated)	inactive	inactive	inactive	inactive	–	–
O=C(Cc1ccc(-c2ccccc2)cc1)NC1CCC1	inactive	inactive	inactive	inactive	–	–
